# Screening results: PubChem, several laboratories
# MazF activator: activators of E. coli MazEF toxin-antitoxin RNase, primary screen, biochemical, fluorescence, uHTS; Endoribonuclease toxin MazF (Escherichia coli (strain K12)), P0AE70; FAM/BHQ RNA-DNA oligo cleavage fluorescence, 5 h; activation, % at 20 µM; 0.32% of 350,000 active; AID 504720, 2011; in the data active = activation above about 50%
# BoNT-A LC inh2: BoNT/A light chain protease inhibitors, primary screen, biochemical, flow cytometry, MLPCN library; AID 588499, 2011; 0.17% of 360,000 active; Botulinum neurotoxin type A light chain protease (Clostridium botulinum A str. ATCC 3502); multiplex microsphere protease substrate cleavage; inhibition, % at 10 µM
# BoNT-F LC inh: BoNT/F light chain protease inhibitors, primary screen, biochemical, flow cytometry, MLPCN library; 0.22% of 360,000 active; inhibition, % at 10 µM; AID 588497, 2011; Multiplex microsphere protease cleavage assay; Botulinum neurotoxin type F light chain protease (Clostridium botulinum); in the data active = inhibition above about 35%, passing the limit was not always enough; inconclusive = no clear call, values can overlap the other calls
# Anthrax LF prot: Bacillus anthracis LF protease inhibitors, primary screen, biochemical, multiplex microsphere, MLPCN library; Lethal factor (Bacillus anthracis), P15917; multiplex microsphere protease cleavage assay; inhibition, % at 10 µM; 0.12% of 360,000 active
# Target sequence (P15917 whole entry, looked up): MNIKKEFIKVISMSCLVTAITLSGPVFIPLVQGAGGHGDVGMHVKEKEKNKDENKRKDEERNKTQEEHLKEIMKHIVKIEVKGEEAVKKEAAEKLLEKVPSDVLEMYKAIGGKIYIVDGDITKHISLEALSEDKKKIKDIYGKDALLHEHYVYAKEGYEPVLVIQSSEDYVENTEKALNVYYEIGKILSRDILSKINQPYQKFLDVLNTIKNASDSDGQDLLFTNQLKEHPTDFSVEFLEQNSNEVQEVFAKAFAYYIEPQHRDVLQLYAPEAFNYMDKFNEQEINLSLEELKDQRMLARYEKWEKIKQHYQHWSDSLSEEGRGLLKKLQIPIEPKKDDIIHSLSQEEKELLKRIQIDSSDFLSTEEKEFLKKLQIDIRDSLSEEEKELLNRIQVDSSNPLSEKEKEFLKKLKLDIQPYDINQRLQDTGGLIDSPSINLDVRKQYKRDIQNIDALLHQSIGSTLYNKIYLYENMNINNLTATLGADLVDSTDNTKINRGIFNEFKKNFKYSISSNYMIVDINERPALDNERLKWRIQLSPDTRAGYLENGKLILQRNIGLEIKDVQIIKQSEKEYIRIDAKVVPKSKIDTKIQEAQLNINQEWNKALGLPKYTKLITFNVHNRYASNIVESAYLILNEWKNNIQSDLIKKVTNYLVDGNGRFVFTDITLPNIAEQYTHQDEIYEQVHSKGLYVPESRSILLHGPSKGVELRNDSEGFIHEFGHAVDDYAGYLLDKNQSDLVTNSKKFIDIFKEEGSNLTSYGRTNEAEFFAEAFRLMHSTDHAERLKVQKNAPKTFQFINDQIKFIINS
# Bead autofluor: compound fluorescence in toxin protease inhibitor counterscreen. compound autofluorescence counterscreen, microsphere flow cytometry; stronger effect = higher value. fluorescence intensity (test concentration not listed). 3.1% of 360,000 active. AID 624483; in the data active = fluorescence intensity above about 16000; inconclusive = no clear call, values can overlap the other calls
# BoNTA LC inh 1: BoNT/A light chain protease inhibitors, confirmation, biochemical, flow cytometry, cherry pick 1. shares compounds with BoNT-F LC inh. multiplex microsphere protease assay. inhibition, % at 10 µM. 3% of 720 active. AID 602139, 2011; in the data active = inhibition above about 32%
# BoNTF LC inh 1: BoNT/F light chain protease inhibitors, confirmation, biochemical, flow cytometry, cherry pick 1; inhibition, % at 10 µM; shares compounds with BoNT-F LC inh; 720 tested, under 10 active; AID 602140, 2011; multiplex microsphere protease cleavage assay; call rule not given here
# LF protease CP1: Bacillus anthracis LF protease inhibitors, confirmation, biochemical, multiplex microsphere, cherry pick 1 | inhibition, % at 10 µM | 720 tested, under 10 active | shares compounds with BoNT-F LC inh | multiplex microsphere protease cleavage assay; call rule not given here
# A number is an active result; n = inactive; u = inconclusive; x = not tested or not shown; + = active, no number. A selection: hits, their analogues and other compounds. The true share with any hit is near 3.7%. Cut-off read from the data, not from the text of the source, unless noted: active = inhibition above about 30%; inconclusive = no clear call, values can overlap the other calls; inactive = below that.
SMILES,MazF activator,BoNT-A LC inh2,BoNT-F LC inh,Anthrax LF prot,Bead autofluor,BoNTA LC inh 1,BoNTF LC inh 1,LF protease CP1
Cc1cc(C)c2c(c1)NC(c1cc3c(cc1Br)OCO3)C1CC=CC21 (centres undefined),n,n,+,n,n,n,n,n
CCn1cc(C(=O)NCc2ccccc2Cl)cn1,n,n,40,n,n,n,n,n
NC(=O)C(c1ncc(C(F)(F)F)cc1Cl)c1c(Cl)cccc1Cl (centres undefined),n,u,48,u,u,n,n,n
CNc1cc(C)c(C#N)c2nc3ccccc3n12,n,n,n,32,n,n,n,n
CC(NC(=O)COc1ccc(Br)cc1)C1CCCO1 (centres undefined),n,n,n,n,n,x,x,x
CS(=O)(=O)N1N=C(c2ccccc2)CC1c1ccc2c(c1)OCO2 (centres undefined),236,70,n,n,19512,50,x,n
O=C(CN1C(=O)c2ccccc2C1=O)c1ccccc1,n,n,n,n,n,x,x,x
CCOC(=O)c1c(C)n(-c2ccc(C)cc2)c2ccc(OCC(O)CNCC3CCCO3)cc12 (centres undefined),n,n,n,n,n,x,x,x
COc1cccc(C(O)c2ncc(-c3cccc(F)c3)[nH]2)c1 (centres undefined),x,n,n,n,n,x,x,x
CCn1c(=O)n(CC)c2cc(S(N)(=O)=O)c(C)cc21,n,n,44,n,n,n,n,n
O=C(Nc1ccccc1)c1ccc(S(=O)(=O)Nc2cccc(O)c2)cc1,n,n,n,n,n,n,n,n
CC(=O)N1N=C(c2ccccc2)CC1c1cccc([N+](=O)[O-])c1 (centres undefined),n,n,42,n,n,n,n,n
COCCN1C(=O)N(c2cccc(C)c2)C(=O)C1CC(=O)Nc1ccc(OC)cc1 (centres undefined),n,n,37,n,n,n,n,n
COc1ccc(C)cc1S(=O)(=O)N(C)CC(=O)N1CCC(C(N)=O)CC1,n,n,n,n,n,x,x,x
Cc1c(C(=O)Nc2ccccc2[N+](=O)[O-])csc1-c1ccccc1,n,n,39,n,n,n,n,n
O=C(NC(c1ccc(-c2ccccc2)cc1)c1cnccn1)C1CCN(Cc2ccc3c(c2)OCO3)CC1 (centres undefined),x,n,n,n,n,x,x,x
COC(=O)c1ccc(COc2ccc(-c3nn[nH]n3)cc2)cc1,n,49,47,n,n,n,n,n
COc1ccc(CCNC(=O)CN(C2CCCCC2)S(C)(=O)=O)cc1OC,n,n,n,n,n,x,x,x
CCC(C)NC(=O)c1cc2cc3ccc(OC)cc3nc2s1 (centres undefined),n,n,n,n,n,n,n,n
O=C(O)c1ccc(CNC(=O)C23CC4CC(CC(C4)C2)C3)cc1,n,n,98,n,n,n,n,n
C/C(=N/Nc1ncc(C(F)(F)F)cc1Cl)c1ccncc1,n,n,n,n,n,x,x,x
NS(=O)(=O)c1ccc(N/C=C\C(=O)c2ccc(F)cc2)cc1,n,n,n,n,n,x,x,x
Cc1ccc(C(=O)Nc2ccccc2C(=O)O)cc1S(=O)(=O)Nc1ccccc1,n,x,x,x,x,n,n,n
Cc1ccc(OCCCC(=O)Nc2ccc(S(N)(=O)=O)cc2)cc1,n,n,41,n,n,n,n,n
CCOC(=O)CC(=O)CSc1ncc(C(=O)OCC)c(N)n1,n,n,134,50,n,n,n,n
SMILES,MazF activator,BoNT-A LC inh2,BoNT-F LC inh,Anthrax LF prot,Bead autofluor,BoNTA LC inh 1,BoNTF LC inh 1,LF protease CP1
COc1cccc(C(O)c2nc(-c3cccc(C(=O)O)c3)cs2)c1 (centres undefined),x,n,n,n,n,x,x,x
COc1ccc(C(=O)Nc2cc(-c3ccccc3)nn2-c2ccccc2F)cc1,n,n,n,n,n,x,x,x
CN(C)Cc1c(O)ccc2cc(-c3nc4ccccc4n3C)c(=O)oc12,n,n,u,n,n,x,x,x
COc1ccc(C)c(NC(=O)C2CC(=O)NC3=C2C(=O)CCC3)c1 (centres undefined),n,n,n,n,n,x,x,x
CC1=C(C(=O)N(C)C)CC(CC(=O)NC(c2ccccc2)c2ccccc2)C(=O)N1Cc1ccc(F)cc1 (centres undefined),n,n,n,n,n,x,x,x
O=C(NC1CCCc2ccccc21)C1CCCC1 (centres undefined),n,n,u,33,n,n,n,n
CC(=O)c1ccc(-c2ccc(C(=O)NC3CC(C)(C)NC(C)(C)C3)o2)cc1,n,n,36,n,u,n,n,n
Cc1cccc(N(CC(=O)N2CCCCCC2)S(C)(=O)=O)c1C,n,n,36,n,n,n,n,n
COc1cccc(OC)c1C(=O)OCC(=O)NCC1CCCCC1,n,n,n,n,n,x,x,x
O=C(c1ccc(-n2ccnc2)cc1)N1CCCC(CO)(Cc2cccc(Cl)c2)C1 (centres undefined),n,n,n,n,n,x,x,x
Cc1ccc(-c2noc(CN(C(=O)c3cccc(Br)c3)C(C)C)n2)cc1,n,n,n,n,n,x,x,x
CCC(C)NC(=O)CCc1nnc2ccc(N3CCC(C)CC3)nn12 (centres undefined),n,n,n,n,n,x,x,x
Cc1ccccc1S(=O)(=O)N1C[C@H]2CON(C)[C@H]2C[C@H]1c1cccc(N2CCOCC2)c1,n,n,n,n,n,x,x,x
COc1ccccc1CC(NC(C)=O)C(=O)N1CCN(C(=O)c2cccs2)CC1 (centres undefined),n,n,n,n,n,x,x,x
CCN(CC)C(=O)C(Sc1ccccc1)c1ccccc1 (centres undefined),n,n,57,u,u,n,n,n
Cc1ccc(NC(=O)C2(C)CCN2C(=O)Cc2ccc(C(C)(C)C)cc2)cc1C (centres undefined),x,n,n,n,n,x,x,x
CCC(C)(C)n1nnnc1C(c1cc2cccc(C)c2[nH]c1=O)N1CCCC1 (centres undefined),n,u,n,n,23337,n,n,n
COC(=O)C1Cc2ccccc2CN1S(=O)(=O)c1ccc(C)cc1 (centres undefined),n,n,36,n,n,n,n,n
Cc1ccc(NC(=O)CCCCCC2NC(=O)NC2C)cc1 (centres undefined),n,n,71,n,n,n,n,n
O=C(NCCn1ccc2ccccc21)C1CCCCC1,n,n,n,n,n,x,x,x
COc1ccc(C2CC(c3ccc(F)cc3)n3nc(NC(=O)c4ccco4)nc3N2)cc1 (centres undefined),n,n,n,n,n,n,n,n
C[C@@H]1CN([C@@H](C)CO)C(=O)CCCn2nncc2CO[C@H]1CN(C)C(=O)Nc1cccc(Oc2ccccn2)c1,n,n,n,n,n,x,x,x
O=C(/C=C/c1ccco1)OCC(=O)N1CCCCC1,n,n,n,n,n,x,x,x
